# Out of some 350,000 compounds screened, about 450 (0.13%) were called active. No rule for the calls is given here. The list is a sample of the results. Potency and affinity values are given separately.
# Experiment: inhibitors of VEEV TC-83 cytopathic effect, confirmation, Vero cells (AID 588727)
# Conditions: VEEV TC-83 cytopathic effect inhibition, at 20 µM
# [1] = stronger effect = higher value unless noted
# [2] = measured here: 10K pilot screen inhibition, stronger effect = higher value
compound,measurement,setting,value
OC(COCc1cccs1)CN1CCN(c2cccc(Cl)c2)CC1 (stereo not given),inhibition,[1],inactive
Cc1ccc(C(=O)C=CC=Cc2ccccc2)cc1,inhibition,[1],inactive
Cc1ccc(/C=C/C(=O)c2ccccc2)cc1,inhibition,[1],inactive
Cn1cnc2c(SCc3ccccc3)ncnc21,inhibition,[1],inactive
CCCCn1cnc2c(SCc3ccccc3Cl)nc(N)nc21,inhibition,[1],6.5% (inactive)
OCCn1cnc2c(SCc3ccccc3)ncnc21,inhibition,[1],6.32% (inactive)
CC(C)Cn1cnc2c(SCc3ccccc3Cl)nc(N)nc21,inhibition,[1],9.3% (inactive)
CCC(C(=O)NCCCN1CCCC1=O)n1c2ccccc2c2nc(=O)cc(C)n21 (stereo not given),inhibition,[1],inactive
CC(C)C(C)NC(=O)CN1C(=O)NC(C)(c2ccc3ccccc3c2)C1=O (stereo not given),inhibition,[1],inactive
COCCn1c(SCC(=O)Nc2ccc(Cl)cn2)nc2ccccc21,inhibition,[1],2.54% (inactive)
Cc1cc(SCC(=O)Nc2ncc(Cl)cc2Cl)nc2ccccc12,inhibition,[1],0.95% (inactive)
COc1ccc(-n2c(SC(C)C(=O)Nc3ncc(Cl)cc3Cl)nc3ccccc32)cc1 (stereo not given),inhibition,[1],8.08% (inactive)
CC(Sc1nnc(-c2ccccc2)c(-c2ccccc2)n1)C(=O)Nc1ncc(Cl)cc1Cl (stereo not given),inhibition,[1],0.85% (inactive)
CCN(CC)S(=O)(=O)c1ccc(NN=c2c(=O)c3ccccc3c2=O)cc1,inhibition,[1],0.93% (inactive)
CCOC(=O)C1(CCOC)CCN(C(=O)Cc2ccsc2)CC1,inhibition,[1],0.57% (inactive)
CCOC(=O)c1cn(Cc2ccccc2)nc1-c1ccccc1,inhibition,[1],inactive
Cc1cccc(-n2c(C)cc(/C=N\NC(=O)c3ccco3)c2C)c1,inhibition,[1],1.2% (inactive)
Cc1cc(/C=N\NC(=O)c2cccs2)c(C)n1-c1ccc2ncccc2c1,inhibition,[1],11.1% (inactive)
COCCOC1CCN(C(=O)c2cc(COc3ccc(F)cc3F)on2)CC1,inhibition,[1],1.37% (inactive)
CCOC(=O)c1c(SC)n(-c2ccccc2)c(=S)n(-c2ccccc2)c1=O,inhibition,[1],0.87% (inactive)
CCOC(=O)c1c2c(c(=S)n(-c3ccccc3)c1N)CCC2,inhibition,stronger effect = higher value,4.5% (inactive)
same,inhibition,[2],3.38%
COc1ccc(CSC(=N)N)cc1[N+](=O)[O-],inhibition,[1],4.91% (inactive)
CCOc1ccc(CSC(=N)N)cc1[N+](=O)[O-],inhibition,[1],9.41% (inactive)
Nc1nc(N)nc(-c2cccc(Cl)c2)n1,inhibition,[1],1.28% (inactive)
COc1ccccc1CN1CCN(C(=O)c2cccc3ccccc23)CC1,inhibition,[1],inactive
Cc1ccc2c(CC(=O)Nc3nc(C)cs3)coc2c1,inhibition,[1],5.51% (inactive)
Cc1cc2occ(CC(=O)Nc3nccs3)c2cc1C(C)C,inhibition,[1],0.63% (inactive)
Cc1c(N(C)S(=O)(=O)c2cccc(C(=O)NCC3CCCO3)c2)c(=O)n(-c2ccccc2)n1C (stereo not given),inhibition,[1],1.98% (inactive)
NC(=O)C1CCN(C(=O)c2cc(S(=O)(=O)N3CCOCC3)c(Cl)cc2Cl)CC1,inhibition,[1],0.6% (inactive)
Cc1nn(-c2ccc(C(=O)O)cc2)c(=O)c2ccccc12,inhibition,[1],0.65% (inactive)
COc1ccc(CCNC(=O)CSc2nc(=O)[nH]c3c2CCC3)cc1OC,inhibition,[1],0.77% (inactive)
COc1ccc(CC(=O)OCC(=O)Nc2ncc(Cl)c(C)c2Cl)cc1,inhibition,[1],5.2% (inactive)
COc1ccccc1/C=C/C(=O)c1ccccc1,inhibition,[1],26.1% (inactive)
COc1ccccc1/C=C/C(=O)c1ccc(Cl)cc1,inhibition,[1],inactive
COc1ccccc1C(=O)N(Cc1ccco1)C1CCS(=O)(=O)C1 (stereo not given),inhibition,[1],0.87% (inactive)
CCCCNC(=O)[C@@H]1CCCN1S(=O)(=O)c1cccc2cccnc12,inhibition,[1],inactive
O=C(Cc1ccc(NC(=O)C2CCN(C(=O)c3ccccc3)CC2)cc1)Nc1cccc(C(=O)N2CCCC2)c1,inhibition,[1],inactive
O=C(Nc1cccc2ccccc12)N(c1ccccc1)c1ccccc1,inhibition,[1],inactive
Cc1ccnc(NS(=O)(=O)c2ccc(NC(=O)c3ccc(C)o3)cc2)n1,inhibition,[1],0.84% (inactive)
Cc1sc2nc(CN(Cc3cccs3)C(=O)NC3CCCCC3)[nH]c(=O)c2c1C,inhibition,[1],6.2% (inactive)
CC[C@@H](C)[C@H](CNC)NC[C@@H](Cc1cccc2ccccc12)NCCc1cccc(C(F)(F)F)c1,inhibition,[1],"0% [measured here: 10K pilot screen inhibition, stronger effect = higher value]"
same,outcome,[1],inactive
CNC[C@H](Cc1ccccc1)NC[C@@H](Cc1cccc2ccccc12)NCCc1ccc(C)cc1,inhibition,[1],inactive
COc1ccc(/C=N\NC(=O)c2ccccc2OC)cc1COc1ccccc1C,inhibition,[1],10.1% (inactive)
Cc1ccc(-c2nc(SC(C)C(=O)c3c(N)n(C)c(=O)n(C)c3=O)n[nH]2)cc1 (stereo not given),inhibition,[1],10.2% (inactive)
CCC(=O)N1c2ccc(S(=O)(=O)CCC(=O)NCc3cccs3)cc2CC1C (stereo not given),inhibition,[1],1.31% (inactive)
O=C(NCC(Cl)c1ccc2ccccc2c1)c1c(F)cccc1F (stereo not given),inhibition,[1],inactive
Cc1cc(-c2nnc(SCC(=O)Nc3ccccc3C(F)(F)F)n2N)n[nH]1,inhibition,[1],1.16% (inactive)
COc1cc(CNCCSc2nnnn2C)cc(Br)c1OCc1ccccc1F,inhibition,[1],inactive
COc1ccc(C(=O)/C=C/c2ccc(OC)c(Cn3nnc4ccccc43)c2)cc1,inhibition,[1],30.9% (inactive)
COc1ccc(/C=C/C(=O)c2ccccc2O)cc1CN1CCOCC1,inhibition,[1],6.83% (inactive)
COc1ccc(/C=C/C(=O)c2ccc3ccccc3c2O)cc1CN1CCOCC1,inhibition,[1],2% (inactive)
COc1ccc(/C=C/C(=O)C23CC4CC(CC(C4)C2)C3)cc1CN1CCOCC1,inhibition,[1],6.32% (inactive)
CCC1(C)NC(=O)N(CC(=O)NCC(=O)Nc2c(C)cc(C)cc2C)C1=O (stereo not given),inhibition,[1],inactive
O=C(CSc1ncnc2c1cnn2-c1ccccc1)NC1CCCC1,inhibition,[1],4.66% (inactive)
Cc1nn(-c2ccccn2)c2nc(-c3cccs3)cc(C(=O)NCc3ccco3)c12,inhibition,[1],8.96% (inactive)
CCC(=O)N1CCc2cc(S(=O)(=O)N3CCN(c4ccccc4)CC3)ccc21,inhibition,[1],0.73% (inactive)
CC(C)[C@H](NS(=O)(=O)c1ccccc1)C(=O)OCC(=O)Nc1cccc(S(N)(=O)=O)c1,inhibition,[1],3.51% (inactive)
CS(=O)(=O)N1CCN(c2ccc([N+](=O)[O-])c(NCCN3CCOCC3)c2)CC1,inhibition,[1],0.31% (inactive)
CC(C)c1ccc(Nc2ncccc2C(=O)O)cc1,inhibition,[1],7.46% (inactive)
COc1ccc(Nc2ncccc2C(=O)O)cc1,inhibition,[1],inactive
CC[C@@]1(C(=O)OC)N[C@H](CN(C)C(=O)Nc2ccc(OC)cc2)[C@@H]2C(=O)N(C)C(=O)[C@@H]21,inhibition,[1],inactive
COc1ccc(C(=O)CCC(=O)Nc2cccnc2)cc1,inhibition,[1],1.27% (inactive)
COc1ccc(Nc2c(-c3ccc(C)cc3)nc3cnccn23)cc1,inhibition,[1],2.6% (inactive)
CCOC(=O)C1CCCN(c2nnnn2-c2ccccc2)C1 (stereo not given),inhibition,[1],0.53% (inactive)
O=C(CSc1nnc(-c2ccco2)o1)Nc1cccc([N+](=O)[O-])c1,inhibition,[1],1.81% (inactive)
O=C(Oc1ccc2ccccc2c1Cl)N1CCCCCC1,inhibition,[1],2.11% (inactive)
O=C(Oc1ccc2ccccc2c1Cl)N1CCCC1,inhibition,[1],35.1% (inactive)
CN1CCN(C(=O)CCc2nc3ccccc3c(=O)[nH]2)CC1,inhibition,[1],5.24% (inactive)
CN(C)C(CNC(=O)CN1C(=O)NC2(CCCC2)C1=O)c1ccccc1 (stereo not given),inhibition,[1],1.45% (inactive)
CCOc1ccc(/C=N/NC(=O)c2ccc(O)cc2)cc1CN1CC2CC(C1)c1cccc(=O)n1C2 (stereo not given),inhibition,[1],1.76% (inactive)
CCc1c(C)sc(NC(=O)c2cccs2)c1C(N)=O,inhibition,[1],0.91% (inactive)
CCc1c(C)sc(NC(=O)C2CCCCC2C(=O)O)c1C(N)=O (stereo not given),inhibition,[1],inactive
O=C(O)CSc1nnc(Cc2ccccc2)n1-c1ccccc1,inhibition,stronger effect = higher value,4.71% (inactive)
same,inhibition,[2],0.6%
COc1ccc(Cl)cc1NC(=O)C(C)N(C)Cc1cccc(Cl)c1Cl (stereo not given),inhibition,[1],0.94% (inactive)
COc1ccc(C2/C(=C(\O)c3cc(C)ccc3C)C(=O)C(=O)N2CCN(C)C)cc1OC (stereo not given),inhibition,[1],0.58% (inactive)
O=C(O)CCC(=O)N1CCCC1,inhibition,[1],0.36% (inactive)
Nc1ccn([C@H]2CS[C@@H](CO)O2)c(=O)n1,inhibition,[1],1.18% (inactive)
CC(Sc1ncnc2sc(-c3ccccc3)cc12)C(=O)NCC1CCCO1 (stereo not given),inhibition,[1],12.6% (inactive)
CCc1cccc2c(SC(C)C(=O)NCC3CCCO3)nc(-c3ccccc3)nc12 (stereo not given),inhibition,[1],0.17% (inactive)
Cc1cccc(NC(=O)NNC(=O)c2sccc2-n2cccc2)c1,inhibition,[1],2.59% (inactive)
O=C(/C=C/c1c(F)cccc1Cl)Nc1ncccn1,inhibition,[1],7.45% (inactive)
O=C(/C=C/c1ccccc1Cl)c1ccc(O)cc1,inhibition,[1],12.4% (inactive)
CCCCn1c(N)c(N(Cc2ccccc2OC)C(=O)CCSC)c(=O)[nH]c1=O,inhibition,[1],2% (inactive)
Cc1nn(C)cc1/C=N/NC(=S)Nc1ccc(Cl)cc1Cl,inhibition,[1],1.88% (inactive)
Clc1cccc(-c2noc3ncnc(Nc4ccc5c(c4)OCO5)c23)c1,inhibition,[1],1.3% (inactive)
O=C(Nc1ccc(N2CCCC2)c(Cl)c1)c1cccnc1,inhibition,[1],9.45% (inactive)
O=C(Nc1ccc(N2CCOCC2)c(Cl)c1)c1cccnc1,inhibition,[1],1.94% (inactive)
O=C(Nc1ccc(Cl)cc1)c1nc[nH]c1C(=O)NCCN(CCNC(=O)c1[nH]cnc1C(=O)Nc1ccc(Cl)cc1)CCNC(=O)c1[nH]cnc1C(=O)Nc1ccc(Cl)cc1,inhibition,[1],0.19% (inactive)
CCCN1C(=O)c2ccccc2NC1c1ccc(OC)cc1OC (stereo not given),inhibition,[1],inactive
CCCN1C(=O)c2ccccc2NC1c1cc(OC)c(OC)c(OC)c1 (stereo not given),inhibition,[1],inactive
CCOC(=O)c1c(-c2ccccc2)oc2cc(CN(C)C)c(O)c(CN(C)C)c12,inhibition,[1],2.26% (inactive)
CC1(C)Cc2[nH]c3ccccc3c2C(C)(C)N1,inhibition,[1],0.1% (inactive)
Cc1cccn2cc(COc3cccc([N+](=O)[O-])c3)nc12,inhibition,[1],2.58% (inactive)
Cc1cccn2cc(-c3ccccc3)nc12,inhibition,[1],5.4% (inactive)
Cc1ccc(S(=O)(=O)Oc2ccc(N3C(=O)C4C5CCC(C5)C4C3=O)cc2)cc1 (stereo not given),inhibition,[1],2.05% (inactive)
Cc1ccc2oc(=O)c3cnn(CC(=O)N4CCN(c5ccccc5)CC4)c3c2c1,inhibition,[1],10.3% (inactive)
Cc1ccc2[nH]c3c(=O)n(CC(=O)Nc4ccccc4N4CCN(C)CC4)ncc3c2c1,inhibition,[1],0.06% (inactive)

# Source: PubChem BioAssay AID588727 (Southern Research Specialized Biocontainment Screening …, 2011)
